Assay results from paper PMC4336329 (PLoS ONE, 2015).
Screen size: about 310,000 compounds; about 14,000 (4.5%) showed an effect of 50% or more. The effect is printed as a negative number. Only a selection was taken, and strong results are over-represented in it overall.

target: human ether-à-go-go-related gene (hERG) potassium channel (human, UniProt Q12809); assay: primary screen, population patch clamp on CHO cells stably expressing hERG; higher = less effect of the substance
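Also: peak tail current of the secondary pulse compared with the same well before compound.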

Chain of human ether-à-go-go-related gene (hERG) potassium channel (Q12809 whole entry, looked up): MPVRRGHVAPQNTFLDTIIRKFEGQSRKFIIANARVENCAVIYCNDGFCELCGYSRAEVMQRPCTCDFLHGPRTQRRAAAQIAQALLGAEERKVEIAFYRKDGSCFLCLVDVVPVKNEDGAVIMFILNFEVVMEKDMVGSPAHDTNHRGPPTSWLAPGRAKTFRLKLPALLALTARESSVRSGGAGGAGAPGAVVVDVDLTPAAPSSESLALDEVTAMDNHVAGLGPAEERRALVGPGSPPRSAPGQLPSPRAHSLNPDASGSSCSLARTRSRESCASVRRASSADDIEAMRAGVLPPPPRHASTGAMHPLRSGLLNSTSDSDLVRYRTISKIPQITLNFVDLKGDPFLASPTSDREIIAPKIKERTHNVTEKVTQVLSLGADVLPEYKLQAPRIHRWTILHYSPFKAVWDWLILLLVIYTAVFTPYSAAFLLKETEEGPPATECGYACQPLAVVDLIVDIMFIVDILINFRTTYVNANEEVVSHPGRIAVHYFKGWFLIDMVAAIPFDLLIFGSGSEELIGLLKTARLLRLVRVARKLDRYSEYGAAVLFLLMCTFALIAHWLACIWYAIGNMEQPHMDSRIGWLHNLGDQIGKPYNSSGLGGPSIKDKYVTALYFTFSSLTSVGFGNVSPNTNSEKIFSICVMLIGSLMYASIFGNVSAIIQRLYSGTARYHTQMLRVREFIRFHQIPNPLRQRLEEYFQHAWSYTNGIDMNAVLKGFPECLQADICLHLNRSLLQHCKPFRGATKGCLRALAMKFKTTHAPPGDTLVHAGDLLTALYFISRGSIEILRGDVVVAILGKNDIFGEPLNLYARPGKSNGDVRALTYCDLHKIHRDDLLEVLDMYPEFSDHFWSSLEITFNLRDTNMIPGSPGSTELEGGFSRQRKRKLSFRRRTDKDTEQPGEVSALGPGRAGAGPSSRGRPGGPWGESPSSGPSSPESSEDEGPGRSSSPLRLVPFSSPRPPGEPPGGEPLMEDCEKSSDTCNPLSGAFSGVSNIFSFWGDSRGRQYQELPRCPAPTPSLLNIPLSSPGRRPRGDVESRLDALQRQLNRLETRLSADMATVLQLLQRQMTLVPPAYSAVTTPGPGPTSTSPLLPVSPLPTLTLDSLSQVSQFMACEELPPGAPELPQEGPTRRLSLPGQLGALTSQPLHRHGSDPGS

Row | Structure (SMILES) | hERG current change (%, negative = inhibition) at 10uM [%]
1 | COc1cc(/C=C/c2cccc[n+]2C)ccc1OCC(=O)Nc1ccccc1.[I-] | 8.86
2 | CCN1CCCCC(=N/O)/C(=N/O)CCCC1 | 25.5
3 | Cc1cccc(NC(=O)c2cc(C)nc3ccccc23)c1 | 14.7
4 | CCOc1cccc(CNc2ccc(O)cc2)c1OCc1ccc(Cl)cc1 | 10.3
5 | Cc1ccc(C(=O)Nc2ccccc2C(=O)O)cc1S(=O)(=O)NCc1ccccc1 | 9.8
6 | O=C(CSc1nnc(Cc2cccs2)n1Cc1ccco1)Nc1ccc(Cl)cc1Cl | -57.1
7 | Cc1nc(N2CCN(C(=O)c3ccc(Cl)cc3)CC2)c(C#N)c2c1COC(C)(C)C2 | -60.8
8 | COc1ccc(Cl)cc1NC(=S)NNC(=O)c1cccnc1 | 36.9
9 | O=C(C[n+]1ccc2ccccc2c1)c1cccc2ccccc12.[Br-] | -72.8
10 | COc1ccccc1CN1C[C@@H]2C[C@@H](c3ccccc3C)N3CCC[C@@]23C1=O | 17.4
11 | Cc1cc(OCC(=O)Nc2ccc(CN3CCCCC3)cc2)ccc1Cl | -73.9
12 | O=C1CC2(CCN(C(=O)C3CC(=O)N(c4ccccc4)C3)CC2)Oc2ccccc21 (stereo not shown) | -77.4
13 | CCOC(=O)COc1cccc2c(=O)n(CC(=O)N3CCN(C(=O)OCC)CC3)ccc12 | 7.65
14 | CCCn1cc(NC(=O)c2cc(-c3ccccc3)on2)cn1 | -21.5
15 | COc1ccc(C(C(=O)NC(C)(C)C)N(C(=O)CNC(=O)c2cccs2)c2ccc(NC(C)=O)cc2)cc1OC (stereo not shown) | 10.4
16 | COc1cc(C(=O)OCCCN2CCCN(CCCOC(=O)c3cc(OC)c(OC)c(OC)c3)CC2)cc(OC)c1OC.Cl | -67.8
17 | O=C(c1cccs1)N1CCN(S(=O)(=O)c2ccccc2)CC1 | -6.98
18 | COc1ccc2c(Cl)c(C(=O)NN)sc2c1 | 7.88
19 | O=C(Oc1c(Br)cc(C(=S)N2CCOCC2)cc1Br)c1ccc(Cl)cc1 | 11.3
20 | Br.Cc1ccccc1OCC(=O)NN1Cc2ccccc2C1=N | -0.416

Row | Structure (SMILES) | hERG current change (%, negative = inhibition) at 10uM [%]
21 | CCOC(=O)c1c(N)sc(C(O)(C(F)(F)F)C(F)(F)F)c1-c1ccc(Cl)cc1 | -4.79
22 | CN(CCc1ccccc1)C1CCCN(C(=O)Cn2cccn2)C1 (stereo not shown) | -1.49
23 | Fc1ccc(CNc2ccc(N3CCN(Cc4ccccc4)CC3)cc2)cc1 | -30.1
24 | CC1=C(C(=O)OCC2CCCO2)C(c2ccccc2Cl)NC(=O)N1 (stereo not shown) | 14.1
25 | Clc1ccccc1-c1nnc2sc(-c3cccs3)nn12 | -4.57
26 | COc1cc(OC)cc(C(=O)OCC(=O)NCc2ccco2)c1 | 2.94
27 | O=C(Nc1cccc(S(=O)(=O)N2CCCCC2)c1)Nc1ccc(Cl)cc1Cl | 7.77
28 | Cc1cc2c(cc1S(=O)(=O)CCC(=O)NC1CCC(C)CC1)OCC(=O)N2 (stereo not shown) | -14.7
29 | NC1=NC(=O)C(Cc2ccccc2)S1 (stereo not shown) | 2.01
30 | Cc1ccc(C(=O)NCCNc2ccc(Cl)cc2[N+](=O)[O-])o1 | -60
31 | COc1ccc(C(=O)COC(=O)c2cc(C)no2)c(OC)c1 | 12
32 | Cc1ccc(C(=O)Nc2nc3ccccc3s2)s1 | 8.75
33 | O=C(Cn1cnc2c(nnn2Cc2ccccc2)c1=O)c1ccccc1 | -8
34 | O=C(OCC(=O)N1CCCc2ccccc21)c1cc(Br)ccc1O | 12.4
35 | CCOC(=O)c1c(-c2ccc(OC)cc2)oc2ccc(OC(=O)N(C)C)cc12 | 10.1
36 | N=c1c2c(-c3ccccc3)c(-c3ccccc3)n(Cc3ccco3)c2ncn1Cc1ccco1 | -71.2
37 | CCc1ccc(NC(=O)CN2CCC(C(=O)c3ccc(OC)cc3)CC2)cc1 | -62.8
38 | COc1ccc(S(=O)(=O)N2CCN(Cc3cc(=O)n4ccccc4n3)CC2)cc1 | -31.4
39 | COc1ccc(C(CNC(=O)Cc2ccccc2Cl)N2CCCCC2)cc1 (stereo not shown) | 23
40 | Cc1[nH]c2ccccc2c1CCCO | 10.7

Row | Structure (SMILES) | hERG current change (%, negative = inhibition) at 10uM [%]
41 | Cc1cc(C)c(S(=O)(=O)c2ccccc2)c(N(C)C)n1 | 4.06
42 | Cc1ccc(S(=O)(=O)N(C)C)cc1NC(=O)COC(=O)c1c(-c2ccccc2)noc1C | -24.8
43 | CCc1ccc(NC(=O)c2sc3nc(C)nc(N4CCN(c5ccccn5)CC4)c3c2C)cc1 | 5.47
44 | Cc1nc2ccc([N+](=O)[O-])cc2c(=O)n1Cc1ccc(Cl)cc1 | -4.6
45 | CCCCCOc1ccc(C)cc1CN(CCCl)CCCl.Cl | 13.1
46 | CC(CN(C)Cc1ccccc1)OC(=O)c1cccs1.Cl (stereo not shown) | -10.5
47 | CN(C)CCN(Cc1ccco1)C(=O)c1oc2ccccc2c1NC(=O)COc1ccccc1 | -88.7
48 | Cc1nnsc1C(=O)NNc1ccc(C(C)(C)C)cc1 | 14.1
49 | CC1=C(C)CC(C(=O)N2CCN(C/C=C/c3ccccc3)CC2)C(C(=O)O)C1 (stereo not shown) | 8.99
50 | O=C(C(=O)N1CCCC1)c1c[nH]c2ccccc12 | 7.14
51 | COCCCN1C(=O)C(O)=C(C(=O)c2ccco2)C1c1ccccc1 (stereo not shown) | 21.3
52 | O=C1C2CCCN2C(=O)N1CCCCN1CCN(c2cccc(C(F)(F)F)c2)CC1 (stereo not shown) | -60.9
53 | Cc1ccc(C(c2nnnn2CC2CCCO2)N2CCN(C(=O)c3ccco3)CC2)cc1 (stereo not shown) | -4.13
54 | O=C(NC(=S)Nc1ccccc1Br)c1ccc2c(c1)OCO2 | -56.4
55 | Brc1ccc2c(c1)C(C1=NCCN1)c1ccccc1CS2.O=C(O)/C=C\C(=O)O (stereo not shown) | -20.3
56 | COc1ccc(CN2CCN(Cc3ccco3)CC2)c(OC)c1.O=C(O)C(=O)O | -46.4
57 | CCN(CC)C(=O)C1CCN(S(=O)(=O)c2ccc(-n3cnnn3)cc2)CC1 | -30
58 | Cc1ccc(NS(=O)(=O)c2cccc(C(=O)NCC(c3cccs3)N3CCOCC3)c2)cc1 (stereo not shown) | -14.3
